Compounds with a hit are over-represented: about 7.4% of the library has one in this group of screens.
FLuc counter = qHTS profiling assay for firefly luciferase inhibitor/activator using purifed enzyme and Km concentrations of substrates (counterscreen for miR-21 project); Luciferin 4-monooxygenase (Photinus pyralis), P08659; AID 588342, 2011; 360,000 compounds, 6.9% hits; Potency, µM (titrated, usually from 57.5 µM), actives largely listed as inhibitors; purified FLuc, Km substrates, luminescence inhibition; further: nearly all actives have a fitted effect of over 55% in size
Target sequence (P08659 whole entry, looked up): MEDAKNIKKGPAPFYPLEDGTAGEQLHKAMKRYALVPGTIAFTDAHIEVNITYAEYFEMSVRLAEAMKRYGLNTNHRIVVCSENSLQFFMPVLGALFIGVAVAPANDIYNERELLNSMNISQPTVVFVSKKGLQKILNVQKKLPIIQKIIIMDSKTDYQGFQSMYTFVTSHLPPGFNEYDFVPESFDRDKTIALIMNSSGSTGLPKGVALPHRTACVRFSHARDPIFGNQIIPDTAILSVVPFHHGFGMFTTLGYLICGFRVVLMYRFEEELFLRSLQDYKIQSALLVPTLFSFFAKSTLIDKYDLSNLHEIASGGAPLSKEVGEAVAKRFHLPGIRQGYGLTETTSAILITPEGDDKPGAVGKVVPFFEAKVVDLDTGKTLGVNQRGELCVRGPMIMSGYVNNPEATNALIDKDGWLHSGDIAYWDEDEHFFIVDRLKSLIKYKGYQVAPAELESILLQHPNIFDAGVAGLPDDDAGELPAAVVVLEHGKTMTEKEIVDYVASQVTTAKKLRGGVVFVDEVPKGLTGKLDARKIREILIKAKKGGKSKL
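Purified P. pyralis luciferase (10nM final) with 10uM D-luciferin and 10uM ATP (Km levels) in 50mM Tris acetate pH 7.5, 10mM Mg acetate, 0.01% Tween-20, 0.05% BSA; qHTS 6-point titration, ~60 µM downward; luminescence read.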
NPC1 prom act = qHTS Assay for NPC1 Promoter Activators; Huh7 NPC1 promoter luciferase reporter, 24 h; Potency, µM (titrated, usually from 9.22 µM), hits mostly activators; 320,000 compounds, 2.4% hits; further: nearly all actives have a fitted effect of over 60% in size
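NPC1 promoter–luciferase Huh7 cells; 24 h compound; luminescence.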
SMN2 splice enh = qHTS Assay for Enhancers of SMN2 Splice Variant Expression | AID 1458, 2008 | Potency, µM (top dose mostly 46.1 µM), actives largely listed as activators | HEK293 SMN2-luciferase splicing reporter, luminescence, 30-36 h | 210,000 compounds, 2.8% hits; further: nearly all actives have a fitted effect of over 55% in size
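HEK293 cells carry an SMN2 minigene-luciferase reporter in which exon 7 inclusion puts luciferase in frame. Cells were seeded at 2000 cells/well, attached for 10-12 hours, then exposed to compounds for 30-36 hours at 37C before ONE-Glo luminescence.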
ELG1 genotox = qHTS screen for small molecules that induce genotoxicity in human embryonic kidney (HEK293T) cells expressing luciferase-tagged ELG1; HEK293T ELG1-luciferase reporter, luminescence, 16 h; Potency, µM (titrated, usually from 46 µM), most hits filed as activators; 330,000 compounds, 1.3% hits; further: nearly all actives have a fitted effect of over 60% in size
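Luminescence read-out: rising ELG1-luciferase signal, reflecting elevated ELG1 protein under genetic stress, flags genotoxic compounds. Cells were treated for 16 hr at 37 °C before ONE-Glo detection.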
Rab9 promoter act = qHTS Assay for Rab9 Promoter Activators; Huh7 Rab9 promoter-luciferase reporter, luminescence, 24 h; AID 485297, 2010; 320,000 compounds, 2.8% hits; Potency, µM (titrated, usually from 9.22 µM), actives largely listed as activators; further: nearly all actives have a fitted effect of over 60% in size
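Cells were plated at 1500 per well in reduced-serum medium with 10% FBS and left 2 h. Compound in DMSO was then added for 24 h at 37 °C. Reporter signal was read by luminescence after 10 min with luciferase detection reagent.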
Luc counter = Counterscreen for Luciferase (Kinase-Glo TM) Inhibition; Luciferin 4-monooxygenase (Photuris pensylvanica), Q27757; Kinase-Glo luciferase, ATP luminescence, 8 min; Potency, µM (top dose mostly 38.3 µM), most hits filed as inhibitors; 200,000 compounds, 0.28% hits; AID 1379, 2008; further: nearly all actives have a fitted effect of over 60% in size
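Recombinant Kinase-Glo luciferase, 10 uM ATP (linear range), luciferin; imidazole pH 7.2 / KCl / MgCl2 / Tween / BSA buffer; 8 min RT; luminescence.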
A number is an active result; – = inactive; ? = inconclusive; · = not tested or not shown; [ ] = remark or other dose. The call rests on the fitted dose curve; in most records, active means well fitted curve in the direction sought with a large enough effect; inconclusive means small, poorly fitted or top-dose-only effect, or another doubt; inactive means no such curve, though single readings can be large; an effect the other way counts as inactive or inconclusive.

SMILES	FLuc counter	NPC1 prom act	SMN2 splice enh	ELG1 genotox	Rab9 promoter act	Luc counter
Cc1cccc(NC(=O)CSc2nccn2Cc2ccco2)c1	15µM	3.2µM	·	?	2.8µM	·
CCC/C(C)=N/NC(=O)c1ccccc1O	?	–	–	–	–	–
Cc1cccc(/C=N/NC(=O)c2ccc(Br)cc2)c1	3.4µM	–	?	?	?	–
CC(=O)c1c(C)[nH]c(C(=O)Nc2cccc(S(=O)(=O)N(C)C)c2)c1C	–	–	11.2µM	?	?	–
COc1cccc(-c2noc(-c3cc(C(C)C)[nH]n3)n2)c1OC	17µM	·	·	·	·	·
O=C(NN=C1CCCCC1)c1ccccc1-n1cccc1	–	–	·	–	–	·
CCn1cnc2cc(NC(=O)c3ccc(C)cc3)ccc21	11µM	2µM	·	?	4µM	·
Cc1ccc(SCC(=O)OCC(=O)N(C)C2CCS(=O)(=O)C2)cc1C (stereo not drawn)	–	–	·	–	–	·
COc1ccc(-c2cc(-c3ccccc3O)[nH]n2)cc1	0.85µM	1.8µM	·	?	3.2µM	·
COc1cc(NC(=O)c2cnn3c(C)cc(C)nc23)c(OC)cc1Cl	–	–	–	–	–	–
COc1cc(-c2noc(-c3ccc(NCc4ccccc4)c([N+](=O)[O-])c3)n2)cc(OC)c1OC	15.1µM	·	·	·	·	·
CN(C)S(=O)(=O)c1ccc(C(=O)NCCSc2ccccc2)cc1	?	?	–	10.3µM	?	–
CCn1c(=O)c(=O)[nH]c2cc(C(=O)NCc3ccc(F)cc3)ccc21	–	–	·	–	–	·
CC(C)CCNC(=O)c1ccc2c(c1)nc1n2CCCCC1	6µM	·	·	·	·	·
O=C(Cc1ccccc1)Nc1cc2c(cc1Cl)OCCCO2	16.9µM	3.16µM	·	?	2.82µM	·
COc1ccccc1NC(=O)C1CCCN(c2cnccn2)C1 (stereo not drawn)	–	–	·	–	–	·
COc1ccc2sc(N(Cc3cccnc3)C(=O)c3cccs3)nc2c1	–	·	·	·	·	·
C=CCn1c(N)c(C(=O)Nc2ccccc2OC)sc1=S	?	–	·	–	–	·
COc1cccc(CNC(=O)CCS(=O)(=O)c2ccccc2Cl)c1	–	–	·	–	–	·
O=C(/C=C/c1ccccc1[N+](=O)[O-])c1ccccc1Br	?	–	–	–	–	–
N#C/C(=C\c1c[nH]c2ccccc12)C(=O)NC1CCCC1	15µM	–	·	–	–	·
CSc1nnc2c3ccccc3n(Cc3ccccc3)c2n1	–	–	–	–	–	–
O=C(O)c1ccc(NC(=O)c2ccccc2NC(=O)c2ccccc2Br)cc1	16.9µM	–	·	–	–	·
CCn1c(SCC(=O)NC2CCCC2)nnc1-c1cccnc1	–	–	·	–	–	·
CC1CC(=O)N(CC(=O)Nc2ccccc2F)c2ccccc2S1(=O)=O (stereo not drawn)	–	–	·	–	–	·
SMILES	FLuc counter	NPC1 prom act	SMN2 splice enh	ELG1 genotox	Rab9 promoter act	Luc counter
O=C(Nc1nccs1)c1cc2c(s1)-c1ccccc1OC2	1.69µM	2µM	10µM	8.2µM	3.16µM	–
COc1ccc(C(CNC(=O)c2ccc3c(c2)OCCO3)N(C)C)cc1 (stereo not drawn)	–	–	·	–	–	·
c1ccc(COc2ccc(CN3CCN(c4ccccn4)CC3)cc2)cc1	6.7µM	?	–	21µM	2.2µM	–
O=C(c1ccc(COc2ccc(F)cc2)o1)n1cccn1	24µM	–	–	–	–	–
CCCC(C)C(=O)Nc1ccc(C(N)=O)cc1 (stereo not drawn)	–	–	–	–	–	–
O=C(Nc1cccc([N+](=O)[O-])c1)c1ccc(CN2CCOCC2)cc1	17µM	–	·	–	–	–
CCOc1ccc(NC(=O)c2cccc(NC(=O)c3ccccc3)c2)cc1	?	?	·	–	–	·
Cc1ccc(N2NC(=O)/C(=C\c3cc4c(cc3[N+](=O)[O-])OCO4)C2=O)cc1C	?	–	–	?	–	–
O=C(N/N=C/c1c[nH]c2ccccc12)c1cc(Br)ccc1O	27µM	–	·	–	–	·
